What is called AC50 is the concentration at which the activity in the assay is half-maximal.

SMILES strings stand for the structures. Records with an inconclusive call do not appear. Activity calls are given as the source filed them. Rule for the calls, unless noted: active = hit-call score of the fitted dose curve at least 0.9, where 1 is the maximum; inactive = score below 0.9.

These results are taken from PubChem BioAssay (EPA / NIEHS).

The nature of test [1]: BSK_3C_SRB: Viability Assessment in the BioMAP Diversity Plus: 3C Assay (AID 2283023).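 Note: fitted both ways against DMSO so a hit may be signal rise or drop.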 Particulars: primary human endothelial cells (HUVEC). A digest of the protocol: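 HUVEC, 24 h post-dose; 10% TCA fix, 0.1% SRB stain, A560 nm. Bidirectional curve fit vs DMSO negative control.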
Read-out in test [2]: Matrix Metallopeptidase 1 (MMP1), MMP1 (gene 4312)
In words: BSK_BE3C_MMP1: BioMAP Diversity Plus: BE3C Assay for Matrix Metallopeptidase 1 (MMP1) Biomarker Activity (AID 2283024). Particulars: primary human bronchial epithelial cells; actives raise or lower the signal. A digest of the protocol: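 In this multiplexed primary-cell system, human bronchial epithelium received chemicals for 24 h before an ELISA for MMP1. Values reflect bidirectional fits normalised to the DMSO baseline.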

Test [3] in a line: BSK_3C_Vis: BioMAP Diversity Plus: 3C Assay for Morphology Visualization (AID 2283025).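 For AC50: light microscopy image of cell morphology used as background control.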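 Note: fitted both ways so gain or loss versus DMSO counts.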 Particulars: primary human endothelial cells (HUVEC). Put shortly:
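Light-microscopy morphology readout, 24 h exposure, human primary umbilical vein endothelium; analysed relative to DMSO with bidirectional fitting.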

Read-out in test [4]: Pselectin, SELP (gene 6403)
In words: BSK_4H_Pselectin: BioMAP Diversity Plus: 4H Assay for Pselectin Biomarker Activity (AID 2283026). Particulars: primary human endothelial cells (HUVEC); actives raise or lower the signal. Put shortly: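 Bidirectional fits against DMSO gave the endpoint. Cells: primary human umbilical vein endothelium, chemical-treated for 24 h before ELISA detection of P-selectin.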

Test [5] is described as follows: BSK_4H_SRB: Viability Assessment in the BioMAP Diversity Plus: 4H Assay (AID 2283027).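 For AC50: curves fitted both ways versus DMSO so AC50 may be loss or gain.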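 Note: cells exposed to compound for 24 h before staining.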 As to conditions: primary human endothelial cells (HUVEC). A digest of the protocol:
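HUVEC, 24 h post-dose; 10% TCA fix, 0.1% SRB stain, A560 nm. Total protein = overt cytotoxicity, parallel to biomarker read. Bidirectional fit vs DMSO baseline.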

Test [6] in a line: BSK_BE3C_SRB: Viability Assessment in the BioMAP Diversity Plus: BE3C Assay (AID 2283028).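 For AC50: fitted both ways so AC50 may mark signal gain or loss versus DMSO.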 Particulars: primary human bronchial epithelial cells. Put shortly:
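Primary human bronchial epithelium; chemical dosing, 24 h; 10% TCA fix, 0.1% SRB stain, A560; bidirectional fit vs DMSO baseline.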

Read-out in test [7]: Thrombomodulin, THBD (gene 7056)
Put plainly: BSK_3C_Thrombomodulin: BioMAP Diversity Plus: 3C Assay for Thrombomodulin Biomarker Activity (AID 2283029). As to conditions: primary human endothelial cells (HUVEC); actives raise or lower the signal. A digest of the protocol:
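In a multiplexed primary-cell system, human umbilical vein endothelium received chemical and was assayed 24 h later for thrombomodulin by ELISA. Parallel cultures were SRB-stained (0.1% SRB after 10% TCA fixation, read at 560 nm) to flag cytotoxicity.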

Read-out in test [8]: Urokinase-type plasminogen activator receptor (uPAR), PLAUR (gene 5329)
Put plainly: BSK_4H_uPAR: BioMAP Diversity Plus: 4H Assay for Urokinase-type plasminogen activator receptor (uPAR) Biomarker Activity (AID 2283030). Particulars: primary human endothelial cells (HUVEC); actives raise or lower the signal. A digest of the protocol: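 HUVEC, 24 h post-dose; uPAR by ELISA; bidirectional fit vs DMSO baseline.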

Read-out in test [9]: Vascular endothelial growth factor receptor 2 (Homo sapiens) (UniProt P35968)
Put plainly: BSK_4H_VEGFRII: BioMAP Diversity Plus: 4H Assay for Vascular endothelial growth factor receptor 2 (VEGFR2) Biomarker Activity (AID 2283031).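 For AC50: cell-surface VEGFR2 protein level quantified by ELISA.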 Particulars: primary human endothelial cells (HUVEC); actives raise or lower the signal. A digest of the protocol: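 HUVEC (human primary), 4H system; 24 h post-dose; VEGFRII by ELISA; bidirectional curve fit vs DMSO baseline; gain or loss of signal scored.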

Read-out in test [10]: Vascular cell adhesion molecule 1 (VCAM1), VCAM1 (gene 7412)
In words: BSK_4H_VCAM1: BioMAP Diversity Plus: 4H Assay for Vascular cell adhesion molecule 1 (VCAM1) Biomarker Activity (AID 2283033).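 For outcome: cell-surface VCAM-1 protein measured by ELISA.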 Particulars: primary human endothelial cells (HUVEC); actives raise or lower the signal. A digest of the protocol: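 In this human endothelial (HUVEC) system, biomarker ELISA was run 24 h after compound addition, and total protein in parallel wells was assessed by SRB at 560 nm; DMSO served as negative control.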

Read-out in test [11]: Interferon-gamma inducible Protein 10 (IP10), CXCL10 (gene 3627)
In words: BSK_BE3C_IP10: BioMAP Diversity Plus: BE3C Assay for Interferon-gamma inducible Protein 10 (IP10) Biomarker Activity (AID 2283034). Particulars: primary human bronchial epithelial cells; actives raise or lower the signal. Put shortly:
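BE3C cells (human bronchial epithelial, primary); 24 h exposure; ELISA for IP-10; DMSO-referenced bidirectional fit.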

Read-out in test [12]: Monokine induced gamma interferon (MIG), CXCL9 (gene 4283)
Put plainly: BSK_BE3C_MIG: BioMAP Diversity Plus: BE3C Assay for Monokine induced gamma interferon (MIG) Biomarker Activity (AID 2283035). Particulars: primary human bronchial epithelial cells; actives raise or lower the signal. A digest of the protocol: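 Dose cells (human primary bronchial epithelial), incubate 24 h, quantify MIG by ELISA, then fit concentration–response in both directions relative to DMSO control.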

Read-out in test [13]: Transforming growth factor beta 1 (TGFb1), TGFB1 (gene 7040)
In words: BSK_BE3C_TGFb1: BioMAP Diversity Plus: BE3C Assay for Transforming growth factor beta 1 (TGFb1) Biomarker Activity (AID 2283036;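 for outcome: TGF-b1 protein level measured by ELISA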). As to conditions: primary human bronchial epithelial cells; actives raise or lower the signal. A digest of the protocol:
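TGF-b1 measured via ELISA, 24 h after chemical dosing of human bronchial epithelial cells (BE3C). Overt cytotoxicity assessed in parallel by SRB (0.1%, TCA-fixed, 560 nm); analysis bidirectional relative to DMSO.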

Read-out in test [14]: Plasminogen activator inhibitor-1 (PAI1), SERPINE1 (gene 5054)
In words: BSK_BE3C_PAI1: BioMAP Diversity Plus: BE3C Assay for Plasminogen activator inhibitor-1 (PAI1) Biomarker Activity (AID 2283037). Particulars: primary human bronchial epithelial cells; actives raise or lower the signal. A digest of the protocol: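 In this multiplexed primary-cell system, bronchial epithelial cells receive test chemical and are sampled at 24 h. PAI-1 is read by ELISA, with DMSO serving as negative control for bidirectional fitting.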

Read-out in test [15]: urokinase plasminogen activator (uPA), PLAU (gene 5328)
In words: BSK_BE3C_uPA: BioMAP Diversity Plus: BE3C Assay for urokinase plasminogen activator (uPA) Biomarker Activity (AID 2283038).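 For outcome: uPA protein level quantified by ELISA in cell cultures; uPA read one day after compound addition.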 As to conditions: primary human bronchial epithelial cells; actives raise or lower the signal. A digest of the protocol: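 ELISA read-out of uPA in human lung primary bronchial epithelial cultures, 24 h post-dosing. Gain or loss of signal fitted bidirectionally relative to DMSO baseline; cytotoxicity checked in parallel cultures via SRB total protein stain.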

Read-out in test [16]: Urokinase-type plasminogen activator receptor (uPAR), PLAUR (gene 5329)
Put plainly: BSK_BE3C_uPAR: BioMAP Diversity Plus: BE3C Assay for Urokinase-type plasminogen activator receptor (uPAR) Biomarker Activity (AID 2283039).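 For outcome: uPAR protein level measured by ELISA on the cells; cells exposed to compound for one day before measurement.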 Particulars: primary human bronchial epithelial cells; actives raise or lower the signal. Put shortly: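 Chemically treated human bronchial epithelial cells (lung primary) are assayed for uPAR by ELISA after 24 h, with data fitted in both directions using DMSO as negative control.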

Read-out in test [17]: Interleukin-6 (IL6), IL6 (gene 3569)
In words: BSK_CASM3C_IL6: BioMAP Diversity Plus: CASM3C Assay for Interleukin-6 (IL6) Biomarker Activity for (AID 2283040). As to conditions: primary human coronary artery smooth muscle cells; actives raise or lower the signal.

Read-out in test [18]: Tissue plasminogen activator (tPA), PLAT (gene 5327)
Put plainly: BSK_BE3C_tPA: BioMAP Diversity Plus: BE3C Assay for Tissue plasminogen activator (tPA) Biomarker Activity (AID 2283041).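 For outcome: tPA level quantified by ELISA one day after compound addition.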 Particulars: primary human bronchial epithelial cells; actives raise or lower the signal. A digest of the protocol:
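Using human lung primary bronchial epithelial cells, tPA was measured by ELISA 24 h after dosing; data fitted relative to DMSO.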

In test [19] the target is human Vitamin D Receptor (VDR), VDR (gene 7421) (UniProt P11473). Put plainly: ATG_VDR_TRANS: Attagene TRANS-FACTORIAL HepG2 Assay for human Vitamin D Receptor (VDR) (AID 2283022; active = hit-call score of the fitted dose curve at least 0.9, where 1 is the maximum). A digest of the protocol: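 RT-PCR/capillary electrophoresis read-out of reporter mRNA induction in transiently transfected HepG2; 24 h dosing; chimeric NR-Gal4 (TRANS format); gain-of-signal fit against DMSO baseline.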
Chain of human Vitamin D Receptor (VDR), VDR (gene 7421) (P11473 whole entry, looked up, the tested form may be a part): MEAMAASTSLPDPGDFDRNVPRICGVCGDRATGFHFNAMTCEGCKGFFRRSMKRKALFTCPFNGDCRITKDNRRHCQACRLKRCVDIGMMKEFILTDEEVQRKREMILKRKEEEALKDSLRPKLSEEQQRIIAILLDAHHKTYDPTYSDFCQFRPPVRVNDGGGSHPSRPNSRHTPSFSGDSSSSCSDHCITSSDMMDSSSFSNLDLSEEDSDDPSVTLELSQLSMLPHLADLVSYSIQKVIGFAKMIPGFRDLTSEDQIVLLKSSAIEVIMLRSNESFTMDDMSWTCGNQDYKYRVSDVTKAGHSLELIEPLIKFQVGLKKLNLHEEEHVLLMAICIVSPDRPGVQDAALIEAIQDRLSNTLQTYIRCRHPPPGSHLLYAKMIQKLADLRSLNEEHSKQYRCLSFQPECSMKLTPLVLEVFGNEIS

Read-out in test [20]: Human Leukocyte Antigen - DR isotype (HLADR), HLA-DRA (gene 3122)
Put plainly: BSK_BE3C_HLADR: BioMAP Diversity Plus: BE3C Assay for Human Leukocyte Antigen - DR isotype (HLADR) Biomarker Activity (AID 2283032). As to conditions: primary human bronchial epithelial cells; actives raise or lower the signal. A digest of the protocol:
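BioMAP BE3C format: human bronchial epithelium, 24 h compound treatment, ELISA detection of HLA-DR, with bidirectional analysis relative to DMSO.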

For the compound `CCCCCCCCCCCCO`, the AC50 was 31.2 µM (active) in test [1]; 38.4 µM (active) in test [3]; 34.2 µM (active) in test [4]; 31.1 µM (active) in test [5]; 31.9 µM (active) in test [6]; 30.9 µM (active) in [8]. For the same compound, the AC50 in test [9] was 34 µM (active); in [10] it was 30.5 µM (active); in test [11] it was 30.8 µM (active); in test [13], 30.1 µM (active); in test [17] it was 30.7 µM (active); in test [18], 24.8 µM (active). Further, the result in [2], in [7], in test [12], in [14], in test [15] and in test [16] was inactive.

For `O=C=NCCCCCCN=C=O`, the outcome in [1], in test [2], in [3], in test [4], in [5] and in test [6] was inactive. In addition, the result in test [7], in [8], in [9], in [10], in test [11] and in test [12] was inactive. For the same compound, the result in test [13], in test [14], in test [15] and in test [17] was inactive.

For `OCCO`, the result in [19], in test [1], in test [2], in [3], in [4] and in test [5] was inactive. Besides, the result in [6], in [7], in [8], in test [10], in test [11] and in test [12] was inactive. Moreover, the outcome in test [13], in test [14], in test [15], in test [17] and in test [18] was inactive.

Consider `CN(C[C@@H](CC[N+]12CCC(C3CCCCC3)(CC1)CC2)c1ccc(Cl)c(Cl)c1)C(=O)c1cc(C(F)(F)F)cc(C(F)(F)F)c1`, for which the outcome in test [19], in test [7] and in [9] was inactive. In addition, the AC50 in test [1] was 12.9 µM (active); in [2], 23.5 µM (active); in [3] it was 13.3 µM (active); in test [4], 29.2 µM (active); in [5], 16.5 µM (active); in test [6], 13 µM (active). Further, the AC50 is 29.1 µM (active) in [8]; 32 µM (active) in [10]; 13.1 µM (active) in test [11]; 29.6 µM (active) in test [12]; 17.5 µM (active) in test [13]; 12.5 µM (active) in test [14]. The results for the AC50 in test [15] and in [17] were 16.6 µM (active) and 15.9 µM (active), respectively.

For the compound `CC(C)(C)c1cc(/C=C2\SC(N)=NC2=O)cc(C(C)(C)C)c1O`, the AC50 in [1] is 29.1 µM (active); in [3], 16.3 µM (active); in test [4], 13.3 µM (active); in test [5], 28.7 µM (active); in test [8], 36.7 µM (active); in [9], 27.4 µM (active). In addition, the AC50 was 7.46 µM (active) in test [20], 26.4 µM (active) in test [10], 3.97 µM (active) in test [15] and 36.2 µM (active) in test [17]. The result in test [2], in test [6], in [7], in test [11], in test [12] and in test [13] was inactive. Besides, the result in test [14] and in test [16] was inactive.

In the case of `CCN(CC)C(=O)c1cc(S(=O)(=O)Cc2ccccc2)c(N2CCC(c3ccccc3)CC2)cc1N(CC)CCN(C)C`, the concentration at half-maximal activity (AC50) in test [1] is 5.18 µM (active); in test [3], 6.48 µM (active); in test [4], 7.87 µM (active); in test [5] it was 19.2 µM (active); in [6], 11 µM (active); in test [7], 4.43 µM (active). For the same compound, the AC50 was 19.8 µM (active) in [8]; 8.48 µM (active) in test [20]; 18.3 µM (active) in [10]; 10.9 µM (active) in [11]; 12.6 µM (active) in test [12]; 9.99 µM (active) in test [13]. In addition, the AC50 in test [14] was 7.91 µM (active); in [15] it was 10.3 µM (active); in test [17] it was 0.7 µM (active); in test [18] it was 6.65 µM (active). In test [9], the result was inactive.

`O=C(Nc1ccc(Cl)cc1)Nc1ccc(Cl)c(Cl)c1`: the half-maximal activity concentration (AC50) in [1] was 2.66 µM (active); in test [4], 2.6 µM (active); in [5] it was 2.02 µM (active); in [8], 1.92 µM (active); in test [9], 2.19 µM (active); in test [10] it was 3.48 µM (active). Besides, the AC50 in [11] was 2.52 µM (active); in test [14] it was 1.11 µM (active); in [16] it was 1.1 µM (active); in test [17] it was 12.7 µM (active); in test [18] it was 1.73 µM (active). Besides, the result in test [2], in test [3], in test [6], in test [7], in test [12] and in test [13] was inactive. Moreover, in [15], the result was inactive.
